In the antibiotic and cytotoxicity screens of Wong et al. (2023) one finds cytotoxicity call data, which are given here for 82 compounds.

The campaign covered roughly 39,000 compounds. About 3,300 (8.5%) were called active. This excerpt belongs to a sample that is enriched for actives.

For the test, the system named is HepG2. Briefly: cytotoxicity call (relative viability < 0.9). The conditions noted are these: 10 µM.
Turning to `Cc1ccc(S(=O)(=O)Nc2ccc3c(c2)C(=O)N([C@@H](C)CO)C[C@@H](C)[C@H](CN(C)C(=O)c2ccccc2)OCCCC[C@H](C)O3)cc1`, the cytotoxicity call is “inactive”.

For the compound `C[C@H](CO)N1C[C@H](C)[C@H](CN(C)C(=O)Nc2ccnc(N3CCOCC3)c2)OCc2cnnn2CCCC1=O`, the cytotoxicity call is “inactive”.

With `C=CCC[C@@H](Cc1ccc(F)cc1)C(=O)OC[C@H](Cc1c[nH]c2ccccc12)NC(=O)[C@H](CC=C)CC(=O)N(CCO)Cc1ccccc1`, the cytotoxicity call was “inactive”. With `Cc1nc2[nH]c(C)c(CCC(=O)O)c(=O)n2n1` the entry was “inactive”; with `C[C@H](CO)N1C[C@H](C)[C@@H](CN(C)Cc2ccc(-c3ccccc3)cc2)Oc2c(NS(=O)(=O)c3ccc(F)cc3)cccc2C1=O`, “active”. The result for `CCOC(=O)[C@@H](N)Cc1ccccc1` reads “inactive”. With `C[N+](C)(CCOc1ccccc1)Cc1ccccc1.O=C(O)c1cc2ccccc2c(Br)c1O` the entry was “inactive”; with `C[C@H]1CN([C@@H](C)CO)C(=O)c2cc(NC(=O)CCCN(C)C)ccc2O[C@H]1CN(C)Cc1ccc(Oc2ccccc2)cc1`, “active”. Turning to `COc1ccc([Si](C)(C)[C@@H]2[C@@H](CCO)O[C@]3(C(=O)N(Cc4cccc(N5C(=O)c6ccccc6Oc6ccccc65)c4)c4ccccc43)[C@H]2C)cc1`, the cytotoxicity call is “active”. Regarding `C[C@@H]1CN([C@@H](C)CO)C(=O)c2cc(NC(=O)CCCN(C)C)ccc2O[C@@H](C)CCCCO[C@@H]1CN(C)S(C)(=O)=O`, the cytotoxicity call is “inactive”. For the compound `Cc1noc(C)c1NC(=O)N(C)C[C@@H]1Oc2cc(Br)ccc2S(=O)(=O)N([C@H](C)CO)C[C@@H]1C`, the cytotoxicity call is “inactive”.

As to `C[C@@H]1CN([C@H](C)CO)C(=O)c2cc(NC(=O)NC3CCCCC3)ccc2O[C@@H](C)CCCCO[C@H]1CN(C)S(=O)(=O)c1ccc(Cl)cc1`, the cytotoxicity call was “active”. With `C=CC[C@@H](CC(=O)N[C@@H](CO)Cc1ccccc1)C(=O)NC[C@@H](OC(=O)[C@@H](CC=C)Cc1ccc(F)cc1)c1ccccc1` the entry was “inactive”; with `CC(C)C(=O)NS(=O)(=O)c1ccc(N)cc1`, “inactive”; with `Cc1ccc(S(=O)(=O)Nc2ccc3c(c2)CC(=O)N([C@H](C)CO)C[C@H](C)[C@H](CN(C)Cc2ccc(-c4ccccc4)cc2)O3)cc1`, “active”. Consider `C[C@@H]1CN([C@@H](C)CO)C(=O)c2cc(NC(=O)Nc3ccc(C(F)(F)F)cc3)ccc2O[C@@H](C)CCCCO[C@H]1CN(C)C(=O)c1ccccc1`, for which the cytotoxicity call was “inactive”. The result for `C[C@@H]1CN([C@@H](C)CO)C(=O)c2cc(NC(=O)Nc3ccc4c(c3)OCO4)ccc2O[C@@H](C)CCCCO[C@H]1CN(C)CC1CCCCC1` reads “active”; that for `C[C@@H]1CCCCO[C@H](CN(C)Cc2ccccc2)[C@H](C)CN([C@H](C)CO)C(=O)c2cc(NC(=O)Cc3ccccc3)ccc2O1`, “inactive”; that for `O=C(O)Cc1ccc(O)c(O)c1`, “inactive”. With `CC(C)NC(=O)N(C)C[C@@H]1Oc2ccc(NC(=O)Cn3cnnn3)cc2C(=O)N([C@@H](C)CO)C[C@@H]1C` the entry was “inactive”.

On to `COc1ccc(CN(C)C[C@H]2Oc3c(NC(=O)Nc4ccc(C(F)(F)F)cc4)cccc3C(=O)N([C@H](C)CO)C[C@@H]2C)cc1`, for which the cytotoxicity call was “inactive”. Take `CC(C)OC(=O)c1cn(Cc2c(F)cccc2F)c2sc(-c3ccc(NC(=O)C(C)C)cc3)c(CN(C)Cc3ccccc3)c2c1=O`: the cytotoxicity call was “active”. With `COCC#Cc1cnc2c(c1)C(=O)N([C@H](C)CO)C[C@@H](C)[C@H](CN(C)C(C)=O)O2` the entry was “inactive”; with `O=C(O)[C@H]1NC(=O)[C@@H]1Cc1ccccc1`, “inactive”. `C[C@H](CO)N1C[C@H](C)[C@@H](CN(C)Cc2ccc(C(=O)Nc3ccccc3N)cc2)Oc2c(NS(=O)(=O)c3ccc(Cl)cc3)cccc2C1=O`: the cytotoxicity call was “inactive”. The result for `C[C@@H]1CN([C@H](C)CO)C(=O)CCCn2cc(nn2)CO[C@@H]1CN(C)S(=O)(=O)c1ccccc1C#N` reads “inactive”; that for `Cc1noc(C)c1S(=O)(=O)Nc1cccc2c1O[C@H](CN(C)S(=O)(=O)c1ccc(Cl)cc1)[C@H](C)CN([C@H](C)CO)C2=O`, “inactive”; that for `O=C(C[C@@H]1CC[C@H]2[C@@H](COC[C@@H](O)CN2C(=O)c2ccncc2)O1)NC1CCC1`, “inactive”. The result for `C[C@@H]1CN([C@@H](C)CO)C(=O)Cc2cc(NC(=O)Nc3cccc4ccccc34)ccc2O[C@@H]1CN(C)S(=O)(=O)c1ccc(Cl)cc1` reads “active”; that for `C[C@H]1CN([C@@H](C)CO)C(=O)c2ccccc2-c2ccccc2CO[C@H]1CN(C)C(=O)Nc1ccc(-c2ccccc2)cc1`, “inactive”; that for `C[C@@H]1CCCCO[C@@H](CN(C)CC2CCCCC2)[C@H](C)CN([C@@H](C)CO)C(=O)c2cc(NC(=O)Nc3ccc(C(F)(F)F)cc3)ccc2O1`, “active”.

`C[C@H]1CCCCO[C@@H](CN(C)S(=O)(=O)c2ccc(Cl)cc2)[C@@H](C)CN([C@@H](C)CO)C(=O)c2cc(NS(=O)(=O)c3ccc(F)cc3)ccc2O1`: the cytotoxicity call was “inactive”. The result for `C[C@H](CO)N1C[C@H](C)[C@H](CN(C)C(=O)Nc2cccc3ccccc23)Oc2ccc(NC(=O)Cn3cnnn3)cc2C1=O` reads “inactive”; that for `C[C@@H]1CCCCO[C@H](CN(C)C(=O)Nc2ccc3c(c2)OCO3)[C@@H](C)CN([C@@H](C)CO)C(=O)c2cc(NS(=O)(=O)c3ccccc3)ccc2O1`, “inactive”; that for `C[C@H](CO)N1C[C@H](C)[C@@H](CN(C)C(=O)CCC(F)(F)F)OCCCC[C@H](C)Oc2ccc(NC(=O)CCC(F)(F)F)cc2C1=O`, “inactive”.

In the case of `COc1ccc(S(=O)(=O)Nc2ccc3c(c2)C(=O)N([C@H](C)CO)C[C@H](C)[C@H](CN(C)Cc2ccc(Cl)c(Cl)c2)O3)cc1`, the cytotoxicity call was “inactive”. With `C[C@H]1CN([C@@H](C)CO)S(=O)(=O)c2ccc(C#Cc3ccccc3)cc2O[C@H]1CN(C)S(=O)(=O)c1cn(C)cn1` the entry was “inactive”. `COc1ccc(-c2cnc3c(c2)C(=O)N([C@H](C)CO)C[C@H](C)[C@H](CN(C)S(=O)(=O)c2ccc(C#N)cc2)O3)cc1`: the cytotoxicity call is “inactive”. On to `CCOn1ccnc1`, for which the cytotoxicity call was “inactive”.

Turning to `COc1cccc(S(=O)(=O)Nc2ccc3c(c2)[C@@H]2C[C@@H](CC(=O)NCc4ccccc4F)O[C@@H](CO)[C@@H]2O3)c1`, the cytotoxicity call is “active”. For the compound `C[C@@H]1CN([C@@H](C)CO)C(=O)c2cc(NC(=O)Nc3ccc(C(F)(F)F)cc3)ccc2O[C@@H](C)CCCCO[C@H]1CN(C)C`, the cytotoxicity call is “inactive”.

In the case of `C[C@@H]1CCCCO[C@@H](CN(C)Cc2ccc3c(c2)OCO3)[C@@H](C)CN([C@H](C)CO)C(=O)c2cc(NC(=O)NC3CCCCC3)ccc2O1`, the cytotoxicity call was “inactive”. With `C[C@@H]1CCCCO[C@@H](CN(C)Cc2ccccc2)[C@H](C)CN([C@@H](C)CO)C(=O)c2cc(NS(=O)(=O)c3ccc(Cl)cc3)ccc2O1` the entry was “inactive”; with `O=C(C[C@H]1C[C@H]2c3cc(NC(=O)Cc4ccncc4)ccc3O[C@H]2[C@H](CO)O1)NCc1cccc(F)c1`, “inactive”; with `C[C@@H]1CCCCO[C@H](CN(C)Cc2ccc(C(F)(F)F)cc2)[C@@H](C)CN([C@H](C)CO)C(=O)c2cc(NC(=O)Nc3ccc4c(c3)OCO4)ccc2O1`, “active”. The result for `N#Cc1c(Oc2ccc(F)c(NC(=O)Cc3cccc(C(F)(F)F)c3)c2)ccc2nc(NC(=O)C3CC3)sc12` reads “active”; that for `COc1ccc(C(=O)Nc2ccc3c(c2)C(=O)N(C)[C@H]2CC[C@@H](CC(=O)NCC4CC4)O[C@H]2CO3)cc1`, “inactive”. The result for `COc1ccccc1C#Cc1cnc2c(c1)C(=O)N([C@H](C)CO)C[C@H](C)[C@@H](CN(C)S(=O)(=O)c1cn(C)cn1)O2` reads “inactive”.

Take `COCN(C#N)c1nc(N(C)C)nc(N(C)C)n1`: the cytotoxicity call is “inactive”.

Turning to `C[C@H]1CN([C@@H](C)CO)C(=O)Cc2cc(NC(=O)Nc3ccc(C(F)(F)F)cc3)ccc2O[C@@H]1CN(C)CC1CCCCC1`, the cytotoxicity call is “inactive”. Turning to `C[C@H]1CCCCO[C@H](CN(C)C(=O)c2ccccc2)[C@@H](C)CN([C@@H](C)CO)C(=O)c2cc(NC(=O)NC3CCCCC3)ccc2O1`, the cytotoxicity call is “inactive”. With `Cc1cc(C(=O)Nc2cccc3c2O[C@@H](CN(C)S(=O)(=O)c2cn(C)cn2)[C@@H](C)CN([C@H](C)CO)C3=O)n(C)n1` the entry was “inactive”. The result for `C[C@@H]1CN([C@@H](C)CO)C(=O)c2cccc(NC(=O)Nc3ccc(F)cc3)c2O[C@H]1CN(C)C(=O)Nc1ccc(C(F)(F)F)cc1` reads “inactive”; that for `CCS(=O)(=O)NCC[C@@H]1CC[C@@H](NC(=O)C2CC2)[C@@H](CO)O1`, “inactive”. For `COc1ccc(S(=O)(=O)Nc2ccc3c(c2)C(=O)N([C@@H](C)CO)C[C@H](C)[C@H](CN(C)S(=O)(=O)c2ccc(Cl)cc2)OCCCC[C@@H](C)O3)cc1`, the cytotoxicity call was “active”. With `CO[C@H]1O[C@H](CO)[C@@H](OC(=O)Nc2ccc3c(c2)OCO3)[C@@H]2OC(=O)[C@H](Cc3cccc(Br)c3)C/C=C/C[C@@H](Cc3cccc(Br)c3)C(=O)O[C@@H]12` the entry was “inactive”; with `C[C@@H]1CCCCO[C@H](CN(C)Cc2ccc3c(c2)OCO3)[C@@H](C)CN([C@@H](C)CO)C(=O)c2cc(NS(=O)(=O)c3ccc(Cl)cc3)ccc2O1`, “inactive”. On to `C[C@H]1CN([C@@H](C)CO)C(=O)c2cc(NC(=O)C3CCCCC3)ccc2O[C@@H]1CN(C)Cc1ccc(Oc2ccccc2)cc1`, for which the cytotoxicity call is “inactive”. The result for `C[C@@H]1CN([C@@H](C)CO)C(=O)Cc2cc(NS(=O)(=O)c3ccc(Cl)cc3)ccc2O[C@H]1CN(C)Cc1ccc(Oc2ccccc2)cc1` reads “active”; that for `NC(CC(=O)O)C(=O)O` (configuration not stated), “inactive”; that for `COCC(=O)N(C)C[C@H]1Oc2cc(C#C[C@@H](C)O)ccc2S(=O)(=O)N([C@@H](C)CO)C[C@H]1C`, “inactive”. As to `COc1ccc(NC(=O)Nc2ccc3c(c2)C(=O)N([C@@H](C)CO)C[C@@H](C)[C@@H](CN(C)S(=O)(=O)c2ccc(C)cc2)OCCCC[C@H](C)O3)cc1`, the cytotoxicity call was “inactive”. The result for `OC[C@H]1CCCN1CC1CC1` reads “inactive”. The result for `CN(C)CC(=O)N[C@@H]1CC[C@H](CC(=O)O)O[C@@H]1CO` reads “inactive”; that for `C[C@H]1CCCCO[C@H](CN(C)C(=O)Nc2ccccc2)[C@@H](C)CN([C@@H](C)CO)C(=O)c2cc(NC(=O)C3CCCCC3)ccc2O1`, “inactive”; that for `C[C@@H]1CN([C@H](C)CO)C(=O)c2cc(NC(=O)NC3CCCCC3)ccc2O[C@H]1CN(C)Cc1ccc(C(F)(F)F)cc1`, “inactive”. The result for `Cc1ccc(NC(=O)c2ccc(CN3CC[C@H](N(C)C)C3)c(C(F)(F)F)c2)cc1Nc1nccc(-c2cncnc2)n1` reads “active”; that for `COc1ccc(S(=O)(=O)Nc2cccc3c2O[C@H](CN(C)C(=O)Nc2cccc4ccccc24)[C@@H](C)CN([C@@H](C)CO)C3=O)cc1`, “inactive”; that for `Oc1cc(O)c2cc(O)c(-c3ccc(O)c(O)c3)[o+]c2c1.[Cl-]`, “inactive”.

As to `CN(C)CCCNC(=O)[C@H]1[C@H](CO)[C@H]2Cn3c(ccc(-c4cccc(C(=O)N(C)C)c4)c3=O)[C@@H]1N2`, the cytotoxicity call was “inactive”. With `C[C@H](CO)N1C[C@H](C)[C@H](CN(C)C(=O)Nc2cccc3ccccc23)Oc2ccc(NS(=O)(=O)c3ccc(Cl)cc3)cc2CC1=O` the entry was “inactive”; with `NCCc1ccc(O)c(O)c1`, “inactive”. With `COC(=O)CCCCCCC(=O)N/N=C/[C@H](O)[C@@H](O)[C@H](O[C@@H]1O[C@H](CO)[C@H](O)[C@H](O)[C@H]1O)[C@H](O)CO` the entry was “inactive”.

For the compound `O=C(CCCCCCC(=O)N/N=C/[C@@H](O)[C@H](O)[C@H](O)CO)NO`, the cytotoxicity call is “inactive”.

As to `O=C(CN1CCOCC1)NCC[C@@H]1CC[C@@H](NS(=O)(=O)c2ccc(F)cc2)[C@@H](CO)O1`, the cytotoxicity call is “inactive”. The result for `CN(C)CC#Cc1ccc([C@@H]2[C@H](CO)N3CCCCN(C(=O)CN(C)C)C[C@@H]23)cc1` reads “inactive”; that for `C[C@H]1CN([C@@H](C)CO)C(=O)Cc2cc(NC(=O)Nc3cccc4ccccc34)ccc2O[C@H]1CN(C)Cc1ccc(C(F)(F)F)cc1`, “active”; that for `C[C@@H]1CN([C@@H](C)CO)C(=O)c2cc(NC(=O)Nc3ccc4c(c3)OCO4)ccc2O[C@@H](C)CCCCO[C@H]1CN(C)Cc1ccc(Cl)c(Cl)c1`, “inactive”. With `C[C@@H]1CN([C@H](C)CO)C(=O)Cc2cc(NS(=O)(=O)c3ccc(Cl)cc3)ccc2O[C@@H]1CN(C)C` the entry was “inactive”; with `C[C@@H]1CCCCO[C@H](CN(C)Cc2ccc(C(F)(F)F)cc2)[C@H](C)CN([C@H](C)CO)C(=O)c2cc(NC(=O)Nc3ccc(C(F)(F)F)cc3)ccc2O1`, “active”; with `NNC(=O)c1ccccc1O`, “inactive”. The result for `COc1ccc(C2=N[C@H](c3ccc(Cl)cc3)[C@H](c3ccc(Cl)cc3)N2C(=O)N2CCNC(=O)C2)c(OC(C)C)c1` reads “inactive”.
